Assay outcomes deposited in PubChem by National Center for Advancing Translational Sciences (NCATS).
In the library only some 3.8% were active in any assay of this set; here they are far more common.
TGFb SMAD3 inh = qHTS for Inhibitors of TGF-b; HepG2 CAGA-GFP TGF-b/SMAD3 reporter, GFP fluorescence, 18 h; TGF-beta stimulated, 500 pg/mL final; Potency, µM (top dose mostly 46.1 µM), for the others: at the highest dose activity, negative = inhibition, hits mostly inhibitors; hit rate 1.2% among 410,000; also: % is scaled to controls: 0 for no effect and ±100 for the full control effect; nearly all actives have a fitted effect of over 65% in size
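HEPG2 CAGA-GFP, 1000 cells/well; 2 h settle, 37 C; cpd via pin tool; TGF-b 500 pg/mL final; 18 h, 37 C; GFP imaging ex488/em500-530; %Activity normalised to -TGF-b and +DMSO controls; CRC fit, curve class.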
ATXN viability = Viability Counterscreen for Primary qHTS for Inhibitors of ATXN expression; Potency, µM (top dose mostly 56.7 µM), hits mostly cytotoxic; AID 651635, 2014; hit rate 0.49% among 400,000; S2 cells (HEK-293 line with an ATXN2-luciferase reporter) viability, CellTiter-Fluor protease fluorescence, 24 h; also: nearly all actives have a fitted effect of over 40% in size
Nrf2 inh = Nrf2 qHTS screen for inhibitors | A549 ARE-Fluc reporter, luciferase luminescence, 18-24 h | Potency, µM (highest dose often 46 µM), for inactives: top-dose activity change, negative = inhibition, hits mostly inhibitors | hit rate 2.1% among 360,000 | AID 504444, 2011; also: % is scaled to controls: 0 for no effect and ±100 for the full control effect; nearly all actives have a fitted effect of over 60% in size
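Nrf2 activity is the BugLite luminescence, read 15 min after reagent at room temperature, following CellTiter-Fluor cytotoxicity readout (30 min, 37C). Compound titrations were applied for 18-24 h to 5000 A549 ARE_Fluc cells/well in 5% FBS OPTI-MEM.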
ATXN2 expr inh = Primary qHTS for Inhibitors of ATXN expression | HEK-293 ATXN2-luciferase reporter, luminescence, 24 h | Potency, µM (top dose mostly 57 µM), inactives show at the top dose activity change, negative = inhibition, actives largely listed as inhibitors | hit rate 0.72% among 360,000; also: % is scaled to controls: 0 for no effect and ±100 for the full control effect; nearly all actives have a fitted effect of over 55% in size
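qHTS (up to 57 uM final) was run with 24 h compound exposure of reporter cells at 37 °C. Each well was multiplexed: SteadyGlo luminescence measured ATXN2-luciferase expression after a fluorogenic Gly-Phe-AFC viability readout (25 uM final).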
HepG2 tox = qHTS for Inhibitors of TGF-b: Cytotox Counterscreen; HepG2 CAGA-GFP viability, ATP luminescence, 18 h; Potency, µM (top dose mostly 46.1 µM), for inactives: at the top dose activity change, negative = cytotoxicity, hits mostly cytotoxic; hit rate 0.76% among 410,000; AID 588856, 2011
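CellTiter-Glo luminescence gave cytotoxicity after 18 hours at 37 degrees C. The cells were HepG2 CAGA-GFP in 1% FBS DMEM, stimulated with 500 pg/mL TGF-beta after compound addition. %Activity was normalised to no-cell wells (complete cell-killing) and DMSO (no toxicity), and curves were fitted and classified.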
A549 tox = Nrf2 qHTS screen for inhibitors: counterscreen for cytotoxicity; A549 ARE-Fluc cells, CellTiter-Fluor viability, 18-24 h; Potency, µM (titrated, usually from 46 µM), for inactives: top-dose activity change, negative = cytotoxicity, actives largely listed as inhibitors; hit rate 0.16% among 390,000; AID 504648, 2011; also: % is scaled to controls: 0 for no effect and ±100 for the full control effect
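Cytotoxicity counterscreen: CellTiter-Fluor fluorescence was measured in A549 ARE_Fluc cells after 18-24 h of compound exposure in a concentration series. The subsequent BugLite luminescent read reports ARE-luciferase activity.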
An asterisk follows results filed as active; i = inactive; ? = inconclusive; . = no result given; [ ] = remark or other dose. Calls follow the shape of the dose curve; as a rule, active = well fitted curve in the direction sought with a large enough effect; inconclusive = small, poorly fitted or top-dose-only effect, or another doubt; inactive = no such curve, though single readings can be large; an effect the other way counts as inactive or inconclusive. Potency is read from the fitted curve at half-maximal effect.

SMILES	TGFb SMAD3 inh	ATXN viability	Nrf2 inh	ATXN2 expr inh	HepG2 tox	A549 tox
Cc1ccc2nc(C3CCCCC3)c(CC(C)(C)C)n2c1	?	22.4µM*	.	-32.1%	-25.0%	.
NC(Cc1ccc(C(F)(F)F)cc1)c1csc(Nc2nccc(C(F)(F)F)n2)n1 (stereo not drawn)	?	i	.	?	-104.9%	.
CCCN(c1ccccc1CC)S(=O)(=O)c1ccc2c(c1)CC(C)N2C(=O)C1CC1 (stereo not drawn)	.	.	20.6µM*	.	-22.6%	-5.6%
COc1ccc(NC(=O)c2cc3c(s2)-c2c(C)cccc2OC3)c(OC)c1	-1.7%	i	-18.6%	-20.6%	-14.2%	-3.3%
CCOC(=O)C1(Cc2ccccc2)CCCCCC1=O (stereo not drawn)	0.0%	i	-2.3%	-0.1%	-11.0%	0.2%
Cc1ccc(OCCCn2c(C3CC(=O)N(c4cccc(Cl)c4)C3)nc3ccccc32)c(C)c1 (stereo not drawn)	-10.0%	i	-29.4%	-1.7%	-8.1%	-15.5%
CCc1cccc(NC(=O)CSc2ncc3c(n2)-c2ccccc2N(Cc2ccccc2C)S3(=O)=O)c1	-22.3%	i	?	-3.5%	-3.3%	8.5%
COC(=O)CC1(CC(N)=O)SCCS1	?	i	-17.0%	-8.8%	14.1µM*	-5.1%
CCOc1cc(N2CCOCC2)c(OCC)cc1NC(=O)c1ccc(OC)c(S(=O)(=O)N2CCOCC2)c1	-5.0%	i	2.0%	1.9%	3.1%	0.9%
O=C1ON=C(c2ccccc2)/C1=C/c1ccc(-c2ccccc2[N+](=O)[O-])o1	20µM*	i	?	7.5%	-36.8%	?
Cc1ccc(NC(=S)NNc2ncc(C(F)(F)F)cc2Cl)c(C)c1	?	i	?	-30.6%	-31.9%	-12.1%
Cc1nc2ccc(Cl)cc2c(-c2ccccc2)c1C(=O)N(C)C	-4.6%	i	-33.4%	3.2%	-1.8%	-9.8%
COc1ccc(-c2nc3ccccc3[nH]2)cc1	8.1%	i	?	0.3%	7.94µM*	4.2%
Oc1ccc(/C=C/c2nc(-c3ccccc3O)n(-c3ccccc3)n2)cc1	?	?	7.31µM*	-27.9%	-99.8%	?
Cn1nc(-c2ccccc2F)c2cc(C(=O)Nc3ccc4c(c3)OCCO4)sc21	-9.9%	?	14.6µM*	-29.3%	-6.0%	?
CSc1nc(SCC(=O)NC(c2ccccc2)c2ccccc2)c2c3c(sc2n1)CN(C)CC3	-6.6%	28.2µM*	?	20µM*	-36.0%	?
COc1cc(/C=N/N=C2\CC3CCC2(C)C3(C)C)ccc1O (stereo not drawn)	-3.0%	i	-13.2%	-9.0%	-19.3%	-16.0%
C/C(=N\NC(=O)c1ccc(-n2cnnn2)cc1)c1ccc(C)cc1	1.1%	i	0.0%	-17.7%	-23.6%	4.2%
Cc1nc(N)sc1-c1ccnc(Nc2ccc(N3CCOCC3)cc2)n1	.	.	.	10.9µM*	.	.
CCc1cc2c(=O)n(-c3ccc(C)cc3)cnc2s1	9.0%	i	?	33.2%	-3.9%	-24.1%
O=C1Nc2cccnc2N(C(=O)CCl)c2ccccc21	?	20µM*	?	?	-74.1%	-17.0%
CCOc1ccc2[nH]c3c(NCCO)ncnc3c2c1	-21.6%	i	9.9%	0.5%	0.2%	0.7%
C[C@H](CO)N1C[C@H](C)[C@@H](CN(C)S(C)(=O)=O)Oc2ccc(NS(=O)(=O)c3cn(C)cn3)cc2C1=O	9.9%	i	1.9%	3.2%	5.3%	1.3%
O=C(OCn1ncc(Cl)c(Cl)c1=O)c1ccccc1Cl	-15.4%	.	23.1µM*	?	-92.6%	.
Cc1cc(Cl)ccc1OC(C)C(=O)Nc1ccc(S(=O)(=O)Nc2cnc3ccccc3n2)cc1 (stereo not drawn)	?	i	8.2µM*	-0.7%	4.9%	-15.6%
SMILES	TGFb SMAD3 inh	ATXN viability	Nrf2 inh	ATXN2 expr inh	HepG2 tox	A549 tox
C[C@H](CO)N1C[C@H](C)[C@@H](CN(C)S(=O)(=O)c2cn(C)cn2)Oc2ccc(NC(=O)Cc3ccccc3)cc2C1=O	9.8%	i	-0.9%	-5.9%	-4.1%	-3.9%
C=CCN1c2ccccc2[C@]23C[C@@H](C(=O)OC)N(C(=O)c4ccc(Br)cc4)C2=NC(C(=O)OC)=C(C(=O)OC)[C@H]13	20µM*	?	?	?	-28.9%	?
Cc1ccc(N2CC(C(=O)Nc3ccc(Br)cc3)CC2=O)cc1 (stereo not drawn)	?	i	.	1.0%	-7.1%	6.2%
C[C@H](NC(=O)c1ccccc1)C(=O)OCC(=O)Nc1ccc(Cl)cn1	-13.4%	?	.	.	-37.4%	.
CCOC(=O)c1c(C)sc2c1N(C(=O)CCl)c1cc(Cl)ccc1S2	?	17.8µM*	2.2%	?	-89.7%	1.0%
CCc1nc2ccc(C(=O)N(C)CC(=O)Nc3ccc(F)c(F)c3F)cc2nc1CC	3.3%	i	-6.6%	3.2%	-2.7%	1.2%
O=C(CSc1ccc2ccccc2c1)Nc1ccncc1	-17.4%	i	7.31µM*	-4.7%	-24.0%	-9.9%[1.84 µM]
C[C@]12C=CC(=O)C=C1CCC1C3CC[C@](O)(C(=O)CO)[C@@]3(C)CC3OC312 (stereo partly drawn)	-5.3%	i	-17.6%	?	0.8%	-1.0%
COc1ccc(/C=C2\SC(=S)N(CCC(=O)N3CCOCC3)C2=O)cc1	-2.1%	0.199µM*	1.0%	97.7%	0.6%	-0.1%
Cc1sc2ncn(CCn3cnc4sc(C)c(C)c4c3=O)c(=O)c2c1C	-4.2%	i	16.4µM*	-28.0%	-1.8%	-2.8%
COc1cccc(/C=N/NC(=O)CSCC(=O)Nc2ccccc2)c1O	8.5%	i	.	28.2µM*	-17.5%	3.1%
COC(=O)c1ccc2c(c1)C(C)(C)C(/C=C/c1ccc(O)cc1)=[N+]2C	3.98µM*	7.94µM*	.	3.16µM*	3.55µM*	?
Cn1ncc2c(Nc3cccc(Cl)c3)nc(Nc3cccc(Cl)c3)nc21	?	i	?	?	22.4µM*	0.1%
O=C(Nc1ccc(F)cc1F)Nc1csc2ccccc12	?	i	?	34.1%	-39.8%	-15.9%
CCC(NC(=O)CCl)c1ccc(C)cc1 (stereo not drawn)	2.6%	i	23.1µM*	-2.1%	-0.3%	?
Cc1cccc(NCc2nc3ccccc3n2CCOc2ccccc2C)c1	11.2µM*	?	0.0%[9.27 µM]	?	-47.4%	1.3%
